Experimental data taken from PubChem BioAssay (NCATS).
Results filed as inconclusive are left out. A call without a number means that no potency is given here. A number with no mark means an inactive call. Calls of active or inactive are those of the source. The call rests on the fitted dose curve; in most records, active means well fitted inhibition curve with a large enough effect; inconclusive means small, poorly fitted or top-dose-only effect; inactive means no such curve, though single readings can be large or run the other way.

test: Primary fluorescence-based thiol-reactive (MSTI) qHTS assay for identification of artifact compounds. (AID 1845221); settings: MSTI thiol-reactivity probe, 1 h; series mostly up to 53.8 µM; further: nearly all actives have a fitted effect of over 65% in size;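 on activity change, negative = thiol reactive: thiol-reactive compounds lower the probe fluorescence signal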
Procedure, shortened: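 A multi-concentration qHTS design tested compounds against 4 uM MSTI, pH 7.4 phosphate-buffered saline. Plates were protected from light for 1 h at room temperature before imaging fluorescence.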
Potency means the concentration at half of the fitted maximal effect.

SMILES | Potency | activity change, negative = thiol reactive
CC(C)(O)C(O)C(=O)OCc1ccc(O[C@@H]2O[C@H](CO)[C@@H](O)[C@H](O)[C@H]2O)cc1 (stereo partly drawn) | inactive | –
C/C=C(/C)C(=O)O[C@@H]1C[C@@H](OC(=O)/C(C)=C\C)[C@@]2(C)C3C(=O)C=C(C)C2C3C1(C)C | inactive | –
C=C(C)[C@@H]1CC[C@]2(C)CC[C@]3(C)C(CCC4[C@@]5(C)CC[C@H](O)C(C)(C)C5CC[C@]43C)C12 (stereo partly drawn) | inactive | –
CC(=O)O[C@@H]1C(=O)C(C)=C(CCC(C)CC(=O)O)[C@@]2(C)CCCC(C)(C)C12 (stereo partly drawn) | inactive | –
C/C=C/C=C/C(=O)OC1CC/C=C/C(O)C(O)C(CCC)OC1=O (stereo not drawn) | inactive | –
C=C1C(O)CC2C(C(=O)O)=COC(OC3OC(CO)C(O)C(O)C3OC(=O)/C=C\c3ccc(O)cc3)C12 (stereo not drawn) | 4.62 µM (active) | –
CC(C)c1c(NC(=O)Nc2ccc(Cl)cc2)c(=O)n(-c2ccccc2)n1C | inactive | –
CC(C)(C)NS(=O)(=O)c1ccc(-c2ccc3[nH]nc(N)c3c2)cc1 | 7.52 µM (active) | –
COc1cc2c(cc1O)C(c1ccc(O)cc1)C(C)C(C)C2 (stereo not drawn) | inactive | –
CCNC(=O)OC1CCN(c2nncc3cc(OC)c(OC)cc23)CC1 | inactive | –
CC(=O)OC1CC2(C)C(CCC(C)C23Cc2c(O)cc4c(c2O3)CNC4=O)C(C)(C)C1O (stereo not drawn) | inactive | –
CC1=C(CCC(C)O[C@@H]2O[C@H](CO)[C@@H](O)[C@H](O)[C@H]2O)C(C)(C)CC(O)C1 (stereo partly drawn) | 5.85 µM (active) | –
C=C1C(OC(C)=O)C(=O)C2C(C)(C)C(O)CCC2(C)C1CC(OC(C)=O)/C(C)=C/COC(C)=O (stereo not drawn) | inactive | –
C=C1[C@H]2CCC3[C@]4(C)CCC[C@@](C)(C(=O)O)C4CC[C@]3(C2)[C@H]1OC(C)=O (stereo partly drawn) | inactive | –
N#Cc1cc(-c2n[nH]c(-c3ccncc3)n2)ccn1 | inactive | –
COC1CC(O[C@H]2CC[C@@]3(C)C(=CC[C@]4(O)C3[C@H](O)[C@@H](O)[C@]3(C)[C@@H]([C@H](C)O)CC[C@@]34O)C2)OC(C)C1OC1CC(OC)C(OC2CC(OC)C(OC3OC(C)C(OC4OC(CO)C(O)C(O)C4O)C(OC)C3O)C(C)O2)C(C)O1 (stereo partly drawn) | – | 43.2% [at 11.5 µM]
CC1=C2CC(C)(C)CC2C(O)C2=C(C1)C(=O)OC2O (stereo not drawn) | inactive | –
C[C@@H]1[C@H]2[C@H](O[C@@H]3O[C@H](CO)[C@@H](O)[C@H](O)[C@H]3O)OC=C(C(=O)O)[C@H]2C[C@@H]1OC(=O)/C=C/c1ccc(O)cc1 | 10.3 µM (active) | –
